In PubChem BioAssay AID2108 (National Center for Advancing Translational Sciences (NCATS), 2009):
Inconclusive results are not listed. Active and inactive are the calls of the source. Calls come from the whole dose curve; as a rule, active = well fitted curve in the direction sought with a large enough effect; inconclusive = small, poorly fitted or top-dose-only effect, or effect the other way, or another doubt; inactive = no such curve, though single readings can be large or run the other way.

target: Alpha-galactosidase A (Homo sapiens) (UniProt P06280); test: Confirmation of Inhibitors of Human alpha-Galactosidase Using Spleen Homogenate; settings: alpha-galactosidase enzyme activity; series mostly up to 56.2 µM
Summary of the method: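 Human spleen homogenate (1 ug) with 1 mM 4-methylumbelliferyl-alpha-D-galactopyranoside in citrate-phosphate pH 5.0, 0.01% Tween-20, 37C 40 min; compounds 0.5 nM–58 uM final. Stopped at pH 10, fluorescence Ex 365/Em 440; AC50 from Hill fits.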

Sequence of Alpha-galactosidase A (Homo sapiens) (P06280 32-429 limits assumed): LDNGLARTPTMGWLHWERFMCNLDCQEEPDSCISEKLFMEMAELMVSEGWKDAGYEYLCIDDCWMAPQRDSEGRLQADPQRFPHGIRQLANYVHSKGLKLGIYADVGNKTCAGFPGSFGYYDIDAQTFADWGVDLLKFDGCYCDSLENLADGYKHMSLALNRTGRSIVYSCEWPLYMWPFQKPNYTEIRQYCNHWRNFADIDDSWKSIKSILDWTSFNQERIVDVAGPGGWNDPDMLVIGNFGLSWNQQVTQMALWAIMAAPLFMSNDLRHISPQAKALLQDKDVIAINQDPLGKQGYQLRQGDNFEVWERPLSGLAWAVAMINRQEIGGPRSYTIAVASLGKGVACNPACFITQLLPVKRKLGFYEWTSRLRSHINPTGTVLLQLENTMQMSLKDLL

outcome, inactive:
O=C(CSc1ncc(C(F)(F)F)cc1Cl)N1CCN(S(=O)(=O)c2ccccc2)CC1
O=C(/C=C/c1ccc(O)c(O)c1)c1ccc(O[C@@H]2O[C@H](CO)[C@@H](O)[C@H](O)[C@H]2O)c(O)c1O
COc1ccccc1CNc1ccc(N2CCOCC2)c(C(=O)O)c1
CC(=O)Nc1cccc2c1C(=O)NC2=O
N=c1sccn1CC(=O)Nc1cc(S(=O)(=O)N2CCCC2)ccc1Cl
c1ccc(-n2c(-c3cccs3)nc3nc4ccccc4nc32)cc1
COc1cc(NC(=O)CN2CCN(c3ccccc3F)CC2)c(C)cc1[N+](=O)[O-]
O=C1c2cc(S(=O)(=O)N3CCOCC3)ccc2-c2ccc(S(=O)(=O)N3CCOCC3)cc21
N#Cc1cccc(S(=O)(=O)N2CCOCC2)c1
O=C(CNc1ccc(Cl)cc1)c1ccc(Br)cc1
CCOC(=O)N1CCN(c2cc(N(C)CCO)c([N+](=O)[O-])c3nonc23)CC1
Cc1ccccc1NC(=O)CC1c2ccccc2CC(C)(C)N1C (configuration not stated)
O=C(O)Cn1nnnc1SCC(=O)Nc1ccc(OC(F)(F)F)cc1
O=S(=O)(c1ccc2c(c1)C(=NNc1ccccc1)c1cc(S(=O)(=O)N3CCOCC3)ccc1-2)N1CCOCC1
CCOc1ccc2c(c1)c(=O)c(S(=O)(=O)c1ccc(C)cc1)cn2Cc1ccccc1Cl
Cc1ccc(CNc2ccc(N3CCOCC3)cc2)cc1
Cc1[nH]nc2c1C(c1ccc(OC(=O)c3ccco3)cc1)C(C#N)=C(N)O2 (configuration not stated)
